Data reported in PubChem BioAssay AID485364 (National Center for Advancing Translational Sciences (NCATS), 2010).
The campaign covered roughly 360,000 compounds. About 11,000 (3.1%) were called active. A call without a number means that no potency is given here. About 4% were inconclusive and are not listed. Calls follow the shape of the dose curve; as a rule, active = well fitted inhibition curve with a large enough effect; inconclusive = small, poorly fitted or top-dose-only effect; inactive = no such curve, though single readings can be large or run the other way. The full list was thinned out, with actives kept by preference.

target: Schistosoma mansoni thioredoxin glutathione reductase (TGR) (UniProt Q962Y6); test: qHTS Assay for the Inhibitors of Schistosoma Mansoni Peroxiredoxins; details: purified TGR, DTNB reduction, TNB absorbance 405 nm; series mostly up to 114 µM; also: nearly all actives have a fitted effect of over 60% in size
How it was run: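 Kinetic colorimetric format: TGR-catalysed, NADPH-driven DTNB reduction monitored via TNB absorbance. Enzyme dispensed at 20 nM; compound exposure 15 min at room temperature before reaction start.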
Potency is read from the fitted curve at half-maximal effect.

Row | SMILES | Potency
1 | CCc1cccc(C)c1NS(=O)(=O)c1ccc(-c2cc(C)no2)s1 | inactive
2 | CC(CCO)Nc1nc2c([nH]1)c(=O)n(C)c(=O)n2C (stereo unspecified) | inactive
3 | c1ccc(CSc2nnc(-c3ccco3)c(-c3ccco3)n2)cc1 | 2.82 µM (active)
4 | CC(C)CN1CCN(Cc2ccccc2C(F)(F)F)CC1CCO (stereo unspecified) | inactive
5 | Cc1ccc(/C=C(\C#N)C(=O)Nc2cc(C)ccc2C)cc1 | inactive
6 | COc1cc(C(=O)Nc2ccc(OCc3cc(=O)n4cc(C)sc4n3)cc2)cc(OC)c1OC | inactive
7 | CCOC(=O)c1c(S(=O)(=O)N2CCC(C(=O)NCc3ccccc3OC)CC2)c(C)n(C)c1C | inactive
8 | CC(C)C(=O)NC(=S)Nc1ccccc1F | inactive
9 | O=C(O)c1ccc(COc2c(F)c(F)cc(F)c2F)o1 | 35.5 µM (active)
10 | COc1ccc(OC)c(CNC(=O)CN2C(=O)CCn3nc(-c4cn(C)c5ccccc45)cc32)c1 | inactive
11 | Cc1cccnc1NC(=O)CSc1nnc(COc2ccc(C(C)C)cc2)n1C | inactive
12 | COc1ccccc1C(=O)N/C(=C/c1ccc2c(c1)OCO2)C(=O)Nc1cccc(C(=O)O)c1 | inactive
13 | O=c1oc(-c2ccco2)nc2sc3c(c12)CCCCC3 | inactive
14 | COc1ccc(-n2c(SCC(=O)NCc3ccco3)nnc2-c2c[nH]c3ccccc23)cc1 | inactive
15 | Cc1ccc(CC2CC(=O)N(c3ccc4c(c3)OCCO4)C2=O)cc1 (stereo unspecified) | inactive
16 | Cc1[nH]c2ccccc2c1C(=O)CN1CCCC(C)C1 (stereo unspecified) | 25.1 µM (active)
17 | Clc1ccc2c(c1)C1=C(C(c3ccncc3)O2)C(c2ccc(Br)cc2)n2ncnc2N1 (stereo unspecified) | inactive
18 | COc1ccc2c(c1OC)C(=O)OC2c1c(O)nc(SC)n(-c2ccccc2)c1=O (stereo unspecified) | 7.94 µM (active)
19 | O=C(CCS(=O)(=O)c1ccccc1Cl)Nc1ccc(S(=O)(=O)Nc2ncccn2)cc1 | 14.1 µM (active)
20 | Cc1ccc(C(C(=O)NCc2ccco2)N(CC2CCCO2)C(=O)Cn2nnc3ccccc32)cc1 (stereo unspecified) | inactive
21 | Cc1ccc(SC(CC(=O)c2ccc(C(C)(C)C)cc2)C(=O)O)cc1 (stereo unspecified) | 2 µM (active)
22 | CN(C)C(CNC(=O)c1cccc(S(=O)(=O)Nc2ccc(Br)cc2)c1)c1ccco1 (stereo unspecified) | 35.5 µM (active)
23 | COc1ccc(-n2nnnc2SCC(=O)NCc2cccs2)cc1 | inactive
24 | Cc1cccc(-n2c(O)c(C=Nc3ccccc3N)c(=O)[nH]c2=O)c1 | inactive

Row | SMILES | Potency
25 | O=C(CSc1nnc(-c2c[nH]c3ccccc23)n1-c1ccc(F)cc1)NCc1ccco1 | inactive
26 | O=C(CCn1c(=O)c2sccc2n(Cc2ccc(F)cc2)c1=O)NCc1ccc2c(c1)OCO2 | inactive
27 | COc1cc(NC(=O)c2noc3c2CSc2ccccc2-3)cc(OC)c1OC | 0.794 µM (active)
28 | O=C(N/N=C/C=C/c1ccco1)c1cccs1 | 3.55 µM (active)
29 | COc1ccc(OC)c(CNC(=O)c2c3c(nc4ccccc24)C(=O)N(C2CCCCC2)C3)c1 | inactive
30 | O=C(CCN1C(=O)c2ccccc2C1=O)Nc1cccc(F)c1 | inactive
31 | Cc1nc2ccn(Cc3cccnc3)c(=O)c2cc1C(=O)N1CCN(c2ccccc2F)CC1 | inactive
32 | COc1ccc(C2C(C(C)=O)=C(O)C(=O)N2c2nccs2)cc1 (stereo unspecified) | inactive
33 | CCCNC(=O)C1CCN(c2nc3ccc(C)cc3[nH]2)CC1 | inactive
34 | O=C(CSc1nnnn1-c1ccccc1)NCc1ccco1 | 79.4 µM (active)
35 | CCn1cc2nc(SCc3ccccc3Cl)n(CCc3ccccc3)c(=O)c2n1 | inactive
36 | COc1ccccc1N1CCN(C(=O)C2CCN(S(=O)(=O)c3c(C)noc3/C=C/c3ccc(C)cc3)CC2)CC1 | inactive
37 | Cc1ccc(Sc2cc(C(=O)c3ccccc3C(=O)O)ccc2[N+](=O)[O-])cc1 | inactive
38 | CCN(CC)C(=O)CSc1nc2ccsc2c(=O)n1Cc1ccccc1Cl | inactive
39 | COc1cccc(C(=O)NC2=NC(c3ccc(N(C)C)cc3)CC(=O)N2)c1 (stereo unspecified) | inactive
40 | CC(=O)Nc1ccc(S(=O)(=O)N2CCSCC2)cc1 | inactive
41 | Cn1nc(-c2ccccc2)c(-c2ccccc2)c(C(=O)Nc2ccc(S(N)(=O)=O)cc2)c1=O | inactive
42 | O=C(NCc1ccccc1)C(=O)NCC(c1ccco1)S(=O)(=O)c1ccc(Cl)cc1 (stereo unspecified) | 50.1 µM (active)
43 | Cc1ccc(NC(=O)c2nc(S(=O)(=O)Cc3cccc(C)c3)ncc2Cl)cc1 | 12.6 µM (active)
44 | Cc1ccc(N(C)C(=O)C2CCN(S(=O)(=O)c3ccc4c(c3)CCCN4C(=O)C3CCC3)CC2)cc1 | inactive
45 | Cc1cccc(N2CCN(C(=O)c3ccc(Nc4nc5ccccc5n5nnnc45)cc3)CC2)c1C | inactive
46 | CCO[C@H]1OC(C(=O)NCc2ccccc2)=C[C@@H](c2coc3ccccc3c2=O)[C@@H]1CCCO | inactive
47 | CCn1c2ccccc2c2cc(CN3CCN(Cc4cccc(Cl)c4)CC3)ccc21 | inactive
48 | Cc1ccc(-c2cc(N)n(Cc3cccc(Cl)c3)n2)cc1 | inactive

Row | SMILES | Potency
49 | CC(C)C12CN3CC(C(C)C)(CN(C1)C3c1ccc(OCc3ccccc3)cc1)C2=O (stereo unspecified) | inactive
50 | O=C(Nc1ccc(Cl)cc1)c1cccc(OC(=S)N2CCOCC2)c1 | inactive
51 | COc1ccccc1-n1c(-c2ccc(C)cc2)cn2c3c(=O)n(C)c(=O)n(C)c3nc12 | inactive
52 | COc1ccc(C(C)=O)cc1COC(=O)Cn1cnc2ccccc2c1=O | 39.8 µM (active)
53 | O=C(c1c(Cl)nc2sccn12)N1CCCc2ccccc21 | inactive
54 | CCOCCc1nn2c(=O)cc(COC(=O)CNC(=O)c3ccc(C(C)(C)C)cc3)nc2s1 | inactive
55 | O=C(CNS(=O)(=O)c1cccs1)N1CCN(c2ccccc2Cl)CC1 | inactive
56 | CCn1c(SCC(=O)Nc2nccs2)nnc1-c1ccco1 | inactive
57 | COc1ccc(Br)cc1C1CC(=O)Nc2c1c(C)nn2-c1nc(C)cc(C)n1 (stereo unspecified) | inactive
58 | O=C(CCS(=O)(=O)c1cc(Br)cc2c1N(C(=O)C1CC1)CC2)Nc1ccc(Br)cc1F | inactive
59 | Cc1ccccc1CNC(=O)CCc1cn(Cc2ccccc2C)c2ccccc12 | inactive
60 | Cc1ccc(CNC(=O)CCC(=O)N2Cc3ccccc3Oc3ncccc32)cc1 | inactive
61 | Cc1cc(NC(=O)CCC(=O)N(CC(=O)NC2CCCC2)c2ccc(F)cc2)no1 | inactive
62 | COc1ccc(-c2cc(C(F)(F)F)nc(S(C)(=O)=O)n2)cc1OC | 31.6 µM (active)
63 | COc1ccc(N2CCN(C(=O)CSCc3nc(-c4ccccc4Cl)oc3C)CC2)cc1 | inactive
64 | Cc1ccc(Cl)cc1NC(=O)Cc1ccc(-n2c(C)nc3cccnc32)cc1 | inactive
65 | CN1CCN(C(=O)C2=C[C@H](c3ccc4c(c3)OCO4)C[C@H](OCc3ccc(CO)cc3)O2)CC1 | inactive
66 | O=S(=O)(O)Oc1c[nH]c2ccccc12 | 20 µM (active)
67 | CCOC(=O)c1c(S(=O)(=O)NCC(=O)Nc2ccc(Cl)c(C(F)(F)F)c2)c(C)n(C)c1C | inactive
68 | COC(=O)c1cc2occc2n1Cc1nc(-c2ccc(C)cc2)oc1C | inactive
69 | COc1cc(OC)cc(-c2nc3nc(C)c(CCC(=O)Nc4ccc(C)cc4)c(C)n3n2)c1 | inactive
70 | COc1ccc(N2CCN(c3nc(-c4ccccc4F)nc4ccccc34)CC2)cc1 | inactive
71 | COc1ccccc1N1CCN(c2ncnc3onc(-c4cccc(Cl)c4)c23)CC1 | inactive
72 | CCCCN(C(=O)c1ccc(C)o1)c1c(N)n(CCCC)c(=O)[nH]c1=O | inactive

Row | SMILES | Potency
73 | Cc1ccc(-n2c(=O)c3cccnc3n2CC(=O)Nc2ccccc2C(F)(F)F)cc1C | inactive
74 | COc1ccc(-c2cc(NCc3ccc(F)cc3)n3cnnc3n2)cc1 | inactive
75 | CCN(CC(=O)Nc1cccc(S(=O)(=O)N2CCCCC2)c1)Cc1ccccc1 | inactive
76 | Cc1cc(C)cc(NC(=O)Cc2csc(C)n2)c1 | inactive
77 | Cc1cc([N+](=O)[O-])ccc1NCc1cccc([N+](=O)[O-])c1 | inactive
78 | CC(C)(C)C(=O)CSc1ccc(S(=O)(=O)N2CCCC2)cn1 | inactive
79 | Cc1noc(/C=C/N(C)C)c1S(=O)(=O)N1CCCC(C(=O)Nc2cccc(F)c2)C1 (stereo unspecified) | inactive
80 | COc1ccc(S(=O)(=O)c2c(Nc3ccc(C)cc3)sc(C(=O)c3ccc(C)cc3)c2N)cc1 | inactive
81 | COc1ccc(NC(=O)Nc2cccc(-c3noc(C)n3)c2)cc1 | inactive
82 | CCOC(=O)CC1=CC(=O)Nc2ccccc2N1 | inactive
83 | CCCSc1ncc(Cl)c(C(=O)Nc2c(C(=O)Nc3ccccc3)oc3ccccc23)n1 | inactive
84 | CSc1ncc(Cl)c(C(=O)Nc2ccc(S(=O)(=O)N3CCCC(C)C3)cc2)n1 (stereo unspecified) | inactive
85 | CSc1ccccc1NC(=O)COC(=O)CCCOc1ccc(C)cc1 | inactive
86 | CC1CCCN(CC(=O)Nc2cc(Cl)ccc2Oc2ccccc2)C1 (stereo unspecified) | inactive
87 | CCOC(=O)C1=C(O)/C(=C/c2ccc(OCC(=O)Nc3ccc(C)cc3)cc2)N=C1C | inactive
88 | CCCCn1c(SCc2ncc(-c3ccccc3)o2)nc2cc(S(N)(=O)=O)ccc21 | 20 µM (active)
89 | CC(Nc1ccc(-c2nc(-c3ccco3)no2)cc1[N+](=O)[O-])c1ccccc1 (stereo unspecified) | 31.6 µM (active)
90 | CCS(=O)(=O)N1CCC(n2c(C)nc3cccnc32)CC1 | inactive
91 | COc1ccc(-n2c(=O)c3c(c4cc(OC)ccc4n3C)n(Cc3cccc(C)c3)c2=O)cc1 | inactive
92 | CCOC(=O)C1(CCc2ccccc2)CCN(Cc2ccco2)CC1 | inactive
93 | C[C@@H](NC(=O)OC(C)(C)C)c1nnc(S(=O)(=O)Cc2ccccc2)o1 | 0.794 µM (active)
94 | NC(=O)C1CCN(C(=O)c2cccc(NC(=O)c3nsc4ccccc34)c2)CC1 | inactive
95 | COc1cc2c(cc1OC)CC1(CCCCC1)N=C2 | inactive
96 | Cc1ccc(C(=O)C(=S)N2CCOCC2)cc1 | inactive
